Experimental findings from PubChem BioAssay (Tox21) are described below.

“And” between values parts separate entries of the source, which are not always exact repeats. Equal entries are not always repeated. Results filed as inconclusive are left out. A number with no mark means an inactive call. The source made the active and inactive calls. The call rests on the fitted dose curve; in most records, active means well fitted cell-killing curve with a large enough effect in the repeat runs; inconclusive means weak or mixed curves, or effect the other way; inactive means flat fitted curve, though single readings scatter.
On the % scale 0 is the no-effect control and ±100 the full control effect; potency means the concentration at half of the fitted maximal effect.

A short description of this assay: qHTS RealTime-Glo MT Cell Viability Assay in HEK293 cells - 24 hour (AID 1224886). Further: nearly all actives have a fitted effect of over 50% in size. On activity change, negative = cytotoxicity: top concentration of the series differs between compounds. The note with it: RealTime-Glo luminescence; series mostly up to 76.8 µM; activity change, negative = cytotoxicity: at the top concentration. An excerpt:
National Center for Advancing Translational Sciences [NCATS]
NIH Chemical Genomics Center [NCGC]
U.S. Environmental Protection Agency [EPA]
National Institutes of Environmental Health Sciences [NIEHS]
National Toxicology Program [NTP]
U.S. Food and Drug Administration [FDA]
Measure of cell viability is critical in the cell-base assay. Analysis of cell viability is necessary for the characterization of cell responses to cytotoxic drugs and environmental stress. A RealTime-Glo MT Cell Viability Assay to monitor cell viability in real time of continues cell culture during 40 hours of compound treatment was used to screen Tox21 10K library compounds in Hek293 cells. The RealTime-Glo MT Cell Viability Assay is a nonlytic, homogeneous, bioluminescent method to measure cell viability in real time using a simple, plate-based method. The assay involves adding NanoLuc luciferase and a cell-permeant prosubstrate to cells in culture. Viable cells reduce the proprietary prosubstrate to generate a substrate for NanoLuc luciferase. This substrate diffuses from cells into the surrounding culture medium, where it is rapidly used by the NanoLuc Enzyme to produce a luminescent signal. The signal correlates with the number of viable cells, making the assay well suited for cytotoxicity studies.
Tox21 Assay Protocol Summary:
The mixture of Hek293 cell suspension and reagents were dispensed at 600cells/6 ul/well in 1536-well tissue culture treated black solid bottom plates using a Multidrop dispenser. After the assay plates were incubated at a 37 C/5% CO2 incubator for 5 hours, 23 nL of compounds dissolved in DMSO, positive and negative controls was transferred to the assay plate by a pintool work station. The plates were incubated at 37 C for 40 hours. The luminescence intensity were measured at 0h, 8h, 16h, 24h, 32h and 40h time points using ViewLux plate reader during compound treatment.
Background: Quantitative high-throughput screening tests each substance at several concentrations.
With `CCSC(C)CC1CC(=O)C(/C(CC)=N/OC/C=C/Cl)=C(O)C1` (stereo not given), the “activity change, negative = cytotoxicity” value is 7.55% [at 35.3 µM]. With `FC(Cl)(Cl)Cl`, the “activity change, negative = cytotoxicity” value is -2.98%. Regarding `ClC1=C(Cl)[C@]2(Cl)[C@@H]3[C@@H](Cl)[C@H](Cl)C[C@@H]3[C@@]1(Cl)C2(Cl)Cl`, the “activity change, negative = cytotoxicity” value was 6.52%. Regarding `CC1(c2ccc(Oc3ccccc3)cc2)OC(=O)N(Nc2ccccc2)C1=O` (stereo not given), the Potency was 43.9 µM (active).

On to `O=[N+]([O-])c1ccc2ccc3cccc4ccc1c2c34`, for which the “activity change, negative = cytotoxicity” value was -23.9%. With `CC(C)CC(C)N` (stereo not given), the “activity change, negative = cytotoxicity” value was 4.32%. Take `Nc1c(Oc2ccccc2)cc(O)c2c1C(=O)c1ccccc1C2=O`: the Potency was 21.3 µM (active). Consider `ClC1=C(Cl)C2(Cl)C3C(Cl)C(Cl)CC3C1(Cl)C2(Cl)Cl` (stereo not given), for which the Potency is 48.8 µM (active). With `BrC(Br)Br`, the “activity change, negative = cytotoxicity” value is 9.23%.

For the compound `C[C@]12CC[C@H]3[C@@H](CCC4=CC(=O)CC[C@@]43C)[C@@H]1CC[C@@H]2O`, the Potency was 54.6 µM (active).

Regarding `CC1CCC(C(C)C)C(OC(=O)c2ccccc2N)C1` (stereo not given), the Potency was 34.2 µM (active). In the case of `CCOP(=S)(OCC)OC(Cl)C(Cl)(Cl)Cl` (stereo not given), the “activity change, negative = cytotoxicity” value was -5.52%. With `O=[N+]([O-])c1ccc(Oc2ccc(C(F)(F)F)cc2[N+](=O)[O-])cc1`, the Potency was 15.5 µM (active). With `C[C@@H]1O[C@@H](O[C@@H]2C=C3CC[C@@H]4[C@H](CC[C@]5(C)[C@@H](c6ccc(=O)oc6)CC[C@]45O)[C@@]3(C)CC2)[C@H](O)[C@H](O)[C@H]1O`, the Potency was 0.0301 µM (active). Regarding `ClCc1ccc(Cl)cc1Cl`, the “activity change, negative = cytotoxicity” value was -17.2%. With `CC(C)(C)c1ccc(CSc2cnn(C(C)(C)C)c(=O)c2Cl)cc1`, the Potency was 0.0389 µM (active). On to `CCCN(CCC)c1c([N+](=O)[O-])cc(S(N)(=O)=O)cc1[N+](=O)[O-]`, for which the Potency was 23.3 µM (active). For `O=C(CCCN1CCC2(CC1)C(=O)NCN2c1ccccc1)c1ccc(F)cc1`, the Potency was 10.7 µM (active). As to `CCC(C)c1cc(C(C)(C)C)cc(-n2nc3ccccc3n2)c1O` (stereo not given), the “activity change, negative = cytotoxicity” value is 0.164% [at 35.3 µM]. For the compound `CCCCCCCCCCCCCCCC[N+](C)(C)C`, the Potency is 9.42 µM (active) and 21.9 µM (active) and 9.52 µM (active). On to `C[As+](C)(C)CC(=O)[O-]`, for which the “activity change, negative = cytotoxicity” value was -8.84%. Same read-out and setting: the result for `O=C1c2ccccc2C(=O)C1C(=O)C(c1ccccc1)c1ccc(Cl)cc1` (stereo not given) reads -0.458%; that for `c1ccc(OCC2CO2)cc1` (stereo not given), 8.04%. Regarding `CC(C)N1C(=O)N(c2ccccc2)CSC1=NC(C)(C)C`, the Potency was 19.5 µM (active). As to `Nc1ccc(Cc2ccc(N)c(Cl)c2)cc1Cl`, the Potency is 26.6 µM (active). Consider `CN(C)S(=O)(=O)N(SC(F)(Cl)Cl)c1ccccc1`, for which the Potency is 4.36 µM (active). With `Cc1ccc(OP(=O)(Oc2ccccc2)Oc2ccccc2)cc1`, the “activity change, negative = cytotoxicity” value is -26%. On to `S=C=Nc1cccc2ccccc12`, for which the “activity change, negative = cytotoxicity” value is -2.76%. For `Clc1ccc(CO/N=C(\Cn2ccnc2)c2ccc(Cl)cc2Cl)c(Cl)c1`, the Potency is 21.3 µM (active). Turning to `CN(CCCC(O)c1cccnc1)N=O` (stereo not given), the “activity change, negative = cytotoxicity” value was -1.01%. In the case of `CCCOCC(=Nc1ccc(Cl)cc1C(F)(F)F)n1ccnc1`, the Potency was 43.6 µM (active). On to `NC(=O)CCl`, for which the “activity change, negative = cytotoxicity” value was 13.7%. On the same count and under the same terms, under `COP(=O)(CCC(=O)NCO)OC` stands 5.91%. `N#CSCSC#N`: the Potency is 12.6 µM (active) and 19.3 µM (active). As for `Nc1ccc(Sc2ccc(N)cc2)cc1`, the “activity change, negative = cytotoxicity” value was 0.461%. Still for that read-out and setting: the result for `CC(C)OS(C)(=O)=O` reads -0.0173%; that for `CCOP(=S)(OCC)SCCS(=O)(=O)CC`, 10.8%. Turning to `CCC[CH2][Sn]([CH2]CCC)([CH2]CCC)[O]C(=O)c1ccccc1`, the Potency was 0.389 µM (active).

`CS(=O)(=O)c1ccc(C(=O)C2C(=O)CCCC2=O)c([N+](=O)[O-])c1`: the Potency was 25 µM (active). In the case of `N#Cc1ccccc1Cl`, the “activity change, negative = cytotoxicity” value is 0.299%.
